These results are taken from the supplement of paper PMC10681739.
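Further: Full-length recombinant human ETS1 or RUNX1 bound to double-stranded 36-bp genomic probes on microarrays, detected by protein-specific primary antibody and Alexa488 secondary, spot fluorescence as median of four replicate spots.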

In the assay the target is RUNX1 (UniProt Q01196). In words: RUNX1 binding intensity (PBM fluorescence) in presence of ETS1, normalised to RUNX1-only experiment (arbitrary fluorescence units); higher = stronger binding. The settings on record: RUNX1 concentration 2 nM; ETS1 concentration 25 nM. Here is the method: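 Cooperative gcPBM on 36-bp genomic probes with neighbouring ETS1 and RUNX1 sites. Recombinant human RUNX1 (2 nM) was incubated alone or with ETS1 (25 nM) and detected with anti-RUNX1 antibody plus Alexa488 secondary. Values are medians over 4 replicate spots; the RUNX1+ETS1 data were normalised to the RUNX1-only data. The probes sit in constant array flanks that are not printed.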
Sequence of RUNX1 (Q01196 whole entry): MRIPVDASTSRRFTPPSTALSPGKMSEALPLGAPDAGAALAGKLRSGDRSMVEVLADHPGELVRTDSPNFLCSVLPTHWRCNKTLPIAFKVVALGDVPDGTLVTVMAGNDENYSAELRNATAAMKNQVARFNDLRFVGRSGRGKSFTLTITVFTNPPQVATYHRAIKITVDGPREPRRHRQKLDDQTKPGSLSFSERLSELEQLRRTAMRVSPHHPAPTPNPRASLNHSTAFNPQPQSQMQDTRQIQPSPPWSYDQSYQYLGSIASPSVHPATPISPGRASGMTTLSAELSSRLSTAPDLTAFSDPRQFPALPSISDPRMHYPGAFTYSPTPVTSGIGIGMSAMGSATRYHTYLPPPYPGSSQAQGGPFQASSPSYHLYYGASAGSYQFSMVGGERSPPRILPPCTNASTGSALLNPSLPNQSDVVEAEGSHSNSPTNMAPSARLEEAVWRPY
For GCCATTAAAGCAGCTTCCTGTGGGCGCGGCGCAGGA, the RUNX1 binding intensity is 1010.

Regarding CAGGCCTTTCCTGCTATCGTTTGTGGTTTGAGCAGT, the RUNX1 binding intensity is 3830.

As to ACCAGAACTAAAGCGGATAGCGGTTAGAAACGCCCA, the RUNX1 binding intensity was 952.

For GAGCCCAACCGGCATCCGTCGCGGTTGGACGTGGGC, the RUNX1 binding intensity was 1070.

In the case of TTCTATCCTGCCTTGCATGTCTTTAACCACACTGAG, the RUNX1 binding intensity is 1720.

Take CAGTGCCAGCCGGAACTTGTGGTTCGGACCGTGGGT: the RUNX1 binding intensity was 1420.

Take GCACCGTCTACCCGGAAGTTGTGGGCTGGGAGGGAT: the RUNX1 binding intensity was found to be 1430.

With TTGCTTTATCACTTCCTGTTTGAGGTTTATATCCAT, the RUNX1 binding intensity turned out to be 3160.

Turning to CCAAGTGTAAAACGGAAGCTCAACCACGAATCTTAC, the RUNX1 binding intensity worked out at 1100.

In the case of GCGAAAGGAACTTCCTTTGCATGCGGTCAGAGTGCT, the RUNX1 binding intensity turned out to be 2490.

Consider TTTCTGACACTCTCAGGATGTGGGTTTTCGCACTGT, for which the RUNX1 binding intensity amounted to 1350.

Regarding GAGGGACAGGATGCCGCCAGGAACCACAAGAGCTTC, the RUNX1 binding intensity worked out at 1300.

As to GTGGATTTCACATCCTGTCCTAGCGGTATGTTTGTC, the RUNX1 binding intensity worked out at 1750.

In the case of AGTCCACACTACAGGAAACCACAGGCCTGAGCCCCA, the RUNX1 binding intensity came out at 3440.

With AGGTTCCGGCGAAAGTGACCGAAAGTAACCGCCGGG, the RUNX1 binding intensity was found to be 967.

Turning to GTGGGGAGAGGCAGGAAACCGCTGCCGCCGACGGGG, the RUNX1 binding intensity amounted to 1030.

In the case of AGCTTCCGAGTCTGTTGTGGAGTGGGAACCGCGACT, the RUNX1 binding intensity turned out to be 1020.

On to AGAACCACTTCCTCTCAGTAAACCACAGAGACTGTA, for which the RUNX1 binding intensity stood at 5880.

For TCAATGACAGGAAGTTTTTAAACCACATACGGCTAA, the RUNX1 binding intensity was 1810.

For the sequence AACAGGCAAAGGACAGGATGTGGTGAGCGTCGGCCC, the RUNX1 binding intensity came out at 3040.

Take TGCGCCGGAAGTGCATGAGCTGCCGATGTGGTGCTT: the RUNX1 binding intensity stood at 1220.

With AAATACCAGCCCACTTCCTGTGGCTTTGATCTGCAG, the RUNX1 binding intensity amounted to 5090.

Turning to GGCGGATGGGGAGAAGAGAGTGGCTGTGGTCTCTGG, the RUNX1 binding intensity is 712.

For CTTGCCACACTTCCTCTTGTTTTGAACCACTATATT, the RUNX1 binding intensity was 4740.

As to TCAAGTTTGGTAACAGGATGTGGTAGGAGGAACACA, the RUNX1 binding intensity was 1730.

Turning to TCCCTCCTTCCGCTCTGGTTTTGTGGTTGCTTGCTG, the RUNX1 binding intensity came out at 3330.

For the sequence TACATCTTCAGAGGAAGTGGGTTTGTGTATCTTTGA, the RUNX1 binding intensity stood at 1380.

In the case of CAATGGATGGCCACATCCTCACCACAAACTGAGTCA, the RUNX1 binding intensity was found to be 1360.

For TCTCCTTTCAGGAAGCTGCACCCAAACCACCCTCAG, the RUNX1 binding intensity was determined as 949.

With AGAGGCAGTTCCGGGGTGGGAACCGCGCGGAGCTTT, the RUNX1 binding intensity turned out to be 1220.

On to CGGCGCCTTCCGCAGAGGGACTGCGGCTTTCTGCGC, for which the RUNX1 binding intensity was 1390.

On to GCTCGGAAATACCAATATTGGGCTGTGGTATTTGAA, for which the RUNX1 binding intensity was found to be 953.

For the sequence CAAGCTGGCAGGAAGCGCGGTGCAACCACAAGAGTC, the RUNX1 binding intensity was determined as 1260.

As for AAAGAGGAAATCACGTACCCGAAAACCACATGCACA, the RUNX1 binding intensity is 928.

As for CCCCTGCCCCTTCCTGGAAGGCTGCGGTGTAACACC, the RUNX1 binding intensity turned out to be 1780.

Consider GCGGAGGGAAGCGGAAATACTTGCGGTGGGGGCGAC, for which the RUNX1 binding intensity was 2210.

For the sequence ACCAGCCCAGGAAGCATCTGCGGTTCAAGTGGCCAC, the RUNX1 binding intensity was determined as 1750.

Turning to CAGAGCCAAACATGCGGAAGTGGTTACGTGTACTAG, the RUNX1 binding intensity came to 1900.

For AGCCCGGCTTCCGGCGCGTGCCGCTGCGGCTGCAGG, the RUNX1 binding intensity came out at 1370.

With TGCAGCCTATTTCCTCTAACCCGCAGATCCACTATG, the RUNX1 binding intensity came to 2250.
